Assay results: PubChem BioAssay (EPA / NIEHS)
Results filed as inconclusive are left out. Where a structure was tested more than once in an assay, its records may differ in their call. Activity calls are given as the source filed them. The calls were made as follows: active = hit-call score of the fitted dose curve at least 0.9, where 1 is the maximum; inconclusive = response in the unintended direction; inactive = score below 0.9.

Key:
[1] = molecular target: human Opioid Receptor Delta 1 (Opiate D1), OPRD1 (gene 4985) (UniProt P41143); assay: NVS_GPCR_hOpiate_D1: NovaScreen (NVS) G Protein-Coupled Receptor Assay for human Opioid Receptor Delta 1 (Opiate D1) (AID 2283280)
Chain of human Opioid Receptor Delta 1 (Opiate D1), OPRD1 (gene 4985) (P41143 whole entry, looked up): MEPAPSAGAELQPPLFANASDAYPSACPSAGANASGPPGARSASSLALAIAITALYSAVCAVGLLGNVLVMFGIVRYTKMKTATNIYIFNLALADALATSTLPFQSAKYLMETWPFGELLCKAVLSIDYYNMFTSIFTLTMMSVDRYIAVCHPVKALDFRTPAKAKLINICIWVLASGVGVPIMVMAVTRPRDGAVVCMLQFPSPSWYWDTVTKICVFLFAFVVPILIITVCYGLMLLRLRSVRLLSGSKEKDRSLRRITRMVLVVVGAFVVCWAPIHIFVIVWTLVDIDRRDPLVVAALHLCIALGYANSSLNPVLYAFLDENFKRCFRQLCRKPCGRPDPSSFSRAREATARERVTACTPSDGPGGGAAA
Summary of the method: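 Membrane preparations from CHO cells bearing the human receptor were incubated 1 h with test chemical, and bound radioligand was counted after filtration. Actives from 25 uM duplicate screening were retested in concentration-response.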

[2] = molecular target: human Purinergic Receptor P2Y, P2RY1 (gene 5028) (UniProt P47900); assay: NVS_GPCR_hPY2: NovaScreen (NVS) G Protein-Coupled Receptor Assay for human Purinergic Receptor P2Y (AID 2283281)
Chain of human Purinergic Receptor P2Y, P2RY1 (gene 5028) (P47900 whole entry, looked up): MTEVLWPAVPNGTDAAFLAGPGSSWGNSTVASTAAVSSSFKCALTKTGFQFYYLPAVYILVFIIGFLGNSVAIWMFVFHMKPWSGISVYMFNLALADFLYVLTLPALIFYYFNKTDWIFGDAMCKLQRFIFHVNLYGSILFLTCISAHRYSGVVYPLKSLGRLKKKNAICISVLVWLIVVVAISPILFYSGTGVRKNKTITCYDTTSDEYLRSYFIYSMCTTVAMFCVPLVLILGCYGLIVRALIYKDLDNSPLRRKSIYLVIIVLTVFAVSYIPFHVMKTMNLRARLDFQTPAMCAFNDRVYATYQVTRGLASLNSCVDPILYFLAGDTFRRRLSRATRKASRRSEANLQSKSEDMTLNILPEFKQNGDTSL
Summary of the method: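 Filtration scintillation readout of radioligand displacement on U937 extract, measured 1 h post-dosing. Single 25 uM duplicate screen, then singleton concentration series to 50 uM for chemicals passing threshold; DMSO as baseline.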

[3] = tested on: rat Adrenergic, Alpha 1B Receptor (Adra1B), gene 24173; assay: NVS_GPCR_rAdra1B: NovaScreen (NVS) G Protein-Coupled Receptor Assay for rat Adrenergic, Alpha 1B Receptor (Adra1B) (AID 2283297)
Summary of the method: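 Filter-binding radioligand competition on membranes from rat liver, read after 1 h by scintillation counting. Single-concentration duplicate screen at 25 uM, followed by concentration-response on actives, normalised to DMSO.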

[4] = molecular target: rat Glutamate, NMDA Agonist Site (GluNMDA), Grin1 (gene 24408) (UniProt P35439); assay: NVS_LGIC_rGluNMDA_Agonist: NovaScreen (NVS) Ligand-Gated Ion Channel Assay for rat Glutamate, NMDA Agonist Site (GluNMDA) (AID 2283327)
Summary of the method: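 Radioligand displacement at the agonist site on rat forebrain membrane preparations, read by filter scintillation after 1 h. Chemicals were first run at 25 uM in duplicate; those passing threshold were titrated to a 50 uM maximum.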

[5] = molecular target: human Orphanin, Opioid Related Nociceptin Receptor 1 (ORL1), OPRL1 (gene 4987) (UniProt P41146); assay: NVS_GPCR_hORL1: NovaScreen (NVS) G Protein-Coupled Receptor Assay for human Orphanin, Opioid Related Nociceptin Receptor 1 (ORL1) (AID 2283283)
Chain of human Orphanin, Opioid Related Nociceptin Receptor 1 (ORL1), OPRL1 (gene 4987) (P41146 whole entry, looked up): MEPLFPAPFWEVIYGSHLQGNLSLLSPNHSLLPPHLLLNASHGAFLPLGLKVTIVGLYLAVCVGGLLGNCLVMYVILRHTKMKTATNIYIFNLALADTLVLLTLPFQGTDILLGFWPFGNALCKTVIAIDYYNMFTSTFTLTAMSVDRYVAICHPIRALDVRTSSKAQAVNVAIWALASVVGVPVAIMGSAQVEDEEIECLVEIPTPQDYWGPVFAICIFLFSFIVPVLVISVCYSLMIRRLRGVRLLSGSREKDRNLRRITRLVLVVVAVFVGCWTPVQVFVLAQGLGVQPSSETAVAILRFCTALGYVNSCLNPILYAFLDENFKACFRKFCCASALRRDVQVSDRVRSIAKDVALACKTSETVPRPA
Summary of the method: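 Cell-free binding using HEK293-derived receptor protein: radioligand displacement measured by filter scintillation 1 hour after dosing. Primary testing at 25 uM in duplicate, followed by singleton concentration series up to 50 uM; DMSO served as negative control.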

[6] = molecular target: rat Corticotropin Releasing Factor Receptor (CRF), Crhr1 (gene 58959) (UniProt P35353); assay: NVS_GPCR_rCRF: NovaScreen (NVS) G Protein-Coupled Receptor Assay for rat Corticotropin Releasing Factor Receptor (CRF) (AID 2283300)
Chain of rat Corticotropin Releasing Factor Receptor (CRF), Crhr1 (gene 58959) (P35353 whole entry, looked up): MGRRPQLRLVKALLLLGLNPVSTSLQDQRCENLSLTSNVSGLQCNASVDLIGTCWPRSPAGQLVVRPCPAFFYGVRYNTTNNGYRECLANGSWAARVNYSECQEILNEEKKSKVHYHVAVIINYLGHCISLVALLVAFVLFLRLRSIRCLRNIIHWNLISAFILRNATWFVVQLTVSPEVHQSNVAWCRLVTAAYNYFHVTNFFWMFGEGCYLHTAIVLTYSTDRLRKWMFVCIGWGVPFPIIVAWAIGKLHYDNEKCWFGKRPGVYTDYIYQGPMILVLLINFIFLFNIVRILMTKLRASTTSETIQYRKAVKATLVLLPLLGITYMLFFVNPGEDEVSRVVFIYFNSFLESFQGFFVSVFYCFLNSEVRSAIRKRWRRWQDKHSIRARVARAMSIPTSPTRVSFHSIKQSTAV
Summary of the method: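 Single-concentration (25 uM, duplicate) radioligand binding on rat cortical membrane preparations, counted by scintillation after 2 h. Activity scored as signal loss relative to DMSO negative control.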

[7] = molecular target: rat Glutamate, AMPA Site (AMPA), Gria1 (gene 50592) (UniProt P19490); assay: NVS_LGIC_rAMPA: NovaScreen (NVS) Ligand-Gated Ion Channel Assay for rat Glutamate, AMPA Site (AMPA) (AID 2283324)
Chain of rat Glutamate, AMPA Site (AMPA), Gria1 (gene 50592) (P19490 whole entry, looked up): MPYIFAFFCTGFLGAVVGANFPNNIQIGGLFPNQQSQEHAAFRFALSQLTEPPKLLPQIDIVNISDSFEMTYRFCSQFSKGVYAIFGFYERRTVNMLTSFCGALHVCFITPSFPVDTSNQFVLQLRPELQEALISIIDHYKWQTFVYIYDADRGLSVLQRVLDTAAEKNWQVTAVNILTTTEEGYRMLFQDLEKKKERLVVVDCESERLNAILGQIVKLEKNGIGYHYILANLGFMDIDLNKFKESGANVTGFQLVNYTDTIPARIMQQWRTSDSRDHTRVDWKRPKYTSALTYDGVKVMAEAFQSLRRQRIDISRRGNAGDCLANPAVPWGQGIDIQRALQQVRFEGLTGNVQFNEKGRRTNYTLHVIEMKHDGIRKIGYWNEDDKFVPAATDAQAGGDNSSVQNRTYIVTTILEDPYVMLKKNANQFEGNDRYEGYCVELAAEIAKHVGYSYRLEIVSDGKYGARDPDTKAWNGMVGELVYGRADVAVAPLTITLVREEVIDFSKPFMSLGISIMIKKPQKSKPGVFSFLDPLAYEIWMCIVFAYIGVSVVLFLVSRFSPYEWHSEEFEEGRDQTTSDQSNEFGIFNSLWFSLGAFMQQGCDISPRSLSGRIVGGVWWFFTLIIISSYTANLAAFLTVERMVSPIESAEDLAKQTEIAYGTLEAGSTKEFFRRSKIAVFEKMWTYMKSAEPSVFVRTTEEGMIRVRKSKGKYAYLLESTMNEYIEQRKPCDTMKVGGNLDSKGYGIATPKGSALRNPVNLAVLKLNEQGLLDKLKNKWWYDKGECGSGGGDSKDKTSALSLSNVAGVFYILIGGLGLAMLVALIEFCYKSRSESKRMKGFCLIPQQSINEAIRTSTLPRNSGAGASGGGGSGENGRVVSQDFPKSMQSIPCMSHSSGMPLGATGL
Summary of the method: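 Screening at 25 uM in duplicate preceded concentration series reaching 50 uM for qualifying compounds. Radioligand displacement on rat forebrain membranes, 1 h, filter-based scintillation readout; reduced binding relative to DMSO.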

[8] = molecular target: mouse Cholecystokinin, CCK1 Receptor (CCKA), Cckar (gene 12425) (UniProt O08786); assay: NVS_GPCR_mCCKAPeripheral: NovaScreen (NVS) G Protein-Coupled Receptor Assay for mouse Cholecystokinin, CCK1 Receptor (CCKA) (AID 2283285)
Chain of mouse Cholecystokinin, CCK1 Receptor (CCKA), Cckar (gene 12425) (O08786 whole entry, looked up): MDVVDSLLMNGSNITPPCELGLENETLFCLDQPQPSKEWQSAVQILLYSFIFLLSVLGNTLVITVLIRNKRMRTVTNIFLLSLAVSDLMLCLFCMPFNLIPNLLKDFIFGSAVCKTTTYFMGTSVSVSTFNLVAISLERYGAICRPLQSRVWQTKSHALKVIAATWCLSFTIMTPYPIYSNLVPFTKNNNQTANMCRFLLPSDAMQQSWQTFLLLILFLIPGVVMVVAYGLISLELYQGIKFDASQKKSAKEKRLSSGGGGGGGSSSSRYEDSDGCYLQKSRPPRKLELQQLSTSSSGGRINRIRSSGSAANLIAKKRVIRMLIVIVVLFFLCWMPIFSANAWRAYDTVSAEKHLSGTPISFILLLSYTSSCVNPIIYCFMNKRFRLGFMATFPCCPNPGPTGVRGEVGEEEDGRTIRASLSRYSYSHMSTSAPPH
Summary of the method: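 Chemicals were first screened in duplicate at 25 uM, with those meeting threshold (e.g., 30% inhibition) retested in singleton concentration series to 50 uM maximum. Binding of radioligand to mouse pancreatic membranes was read after 2 h by filtration and scintillation counting.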

[9] = molecular target: human Neonicotinoid receptor (NNR), CHRNA2 (gene 1135) (UniProt Q15822); assay: NVS_LGIC_hNNR_NBungSens: NovaScreen (NVS) Ligand-Gated Ion Channel Assay for human Neonicotinoid receptor (NNR) (AID 2283313)
Chain of human Neonicotinoid receptor (NNR), CHRNA2 (gene 1135) (Q15822 whole entry, looked up): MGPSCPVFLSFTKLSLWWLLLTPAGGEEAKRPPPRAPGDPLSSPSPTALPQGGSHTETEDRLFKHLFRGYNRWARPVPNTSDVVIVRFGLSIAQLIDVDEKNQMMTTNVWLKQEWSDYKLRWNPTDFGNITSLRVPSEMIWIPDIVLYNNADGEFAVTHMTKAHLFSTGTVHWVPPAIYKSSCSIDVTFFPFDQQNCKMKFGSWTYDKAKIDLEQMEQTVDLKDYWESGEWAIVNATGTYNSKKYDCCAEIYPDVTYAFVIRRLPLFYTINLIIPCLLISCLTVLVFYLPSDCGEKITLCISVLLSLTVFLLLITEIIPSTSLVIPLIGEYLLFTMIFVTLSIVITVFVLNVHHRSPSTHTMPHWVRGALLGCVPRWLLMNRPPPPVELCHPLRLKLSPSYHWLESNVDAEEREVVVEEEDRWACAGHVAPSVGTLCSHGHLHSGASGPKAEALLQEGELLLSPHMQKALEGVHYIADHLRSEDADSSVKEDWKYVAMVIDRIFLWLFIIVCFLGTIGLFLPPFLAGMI
Summary of the method: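 Compounds first screened in duplicate at 25 uM, then actives re-tested in single-replicate dose series up to 50 uM. Binding measured as displacement of specific radioligand from neuroblastoma membrane receptors after 2 h, scintillation read on filters.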

[10] = molecular target: human Constitutive Androstane Receptor (CAR), NR1I3 (gene 9970) (UniProt Q14994); assay: NVS_NR_hCAR_Agonist: NovaScreen (NVS) Nuclear Receptor Binding Assay for human Constitutive Androstane Receptor Agonism (CAR) (AID 2283328)
Chain of human Constitutive Androstane Receptor (CAR), NR1I3 (gene 9970) (Q14994 whole entry, looked up): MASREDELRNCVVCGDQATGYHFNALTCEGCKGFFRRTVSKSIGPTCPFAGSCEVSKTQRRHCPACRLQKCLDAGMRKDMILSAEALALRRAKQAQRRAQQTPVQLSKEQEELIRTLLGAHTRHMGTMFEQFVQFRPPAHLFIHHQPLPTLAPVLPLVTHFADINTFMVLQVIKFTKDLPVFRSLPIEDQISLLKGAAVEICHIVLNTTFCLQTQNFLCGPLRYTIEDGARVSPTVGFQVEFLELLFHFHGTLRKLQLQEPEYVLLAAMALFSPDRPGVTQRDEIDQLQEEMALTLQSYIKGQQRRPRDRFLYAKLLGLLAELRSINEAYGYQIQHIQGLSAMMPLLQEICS
Summary of the method: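 Actives from a 25 uM duplicate screen were retested in singleton concentration series to 50 uM max. Biochemical TR-FRET assay on extracted CAR protein measured 1 h post-dose, with signal increase over DMSO control.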

[11] = tested on: 5-hydroxytryptamine receptor 2C (pig); assay: NVS_GPCR_p5HT2C: NovaScreen (NVS) G Protein-Coupled Receptor Assay for pig Serotonin, 5-Hydroxytryptamine Receptor 2C (5HT2C) (AID 2283288)
Summary of the method: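 Radioligand displacement on membranes from pig choroid plexus, detected by filter scintillation counting after 1 h. Tested first at a single 25 uM in duplicate, then in concentration-response for actives; DMSO served as baseline.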

[12] = molecular target: rat Gamma-Aminobutyric Acid Type A Receptor, Non-Selective (GABAR-NonSelective), Gabra1 (gene 29705) (UniProt P62813); assay: NVS_LGIC_rGABAR_NonSelective: NovaScreen (NVS) Ligand-Gated Ion Channel Assay for rat Gamma-Aminobutyric Acid Type A Receptor, Non-Selective (GABAR-NonSelective) (AID 2283326)
Chain of rat Gamma-Aminobutyric Acid Type A Receptor, Non-Selective (GABAR-NonSelective), Gabra1 (gene 29705) (P62813 whole entry, looked up): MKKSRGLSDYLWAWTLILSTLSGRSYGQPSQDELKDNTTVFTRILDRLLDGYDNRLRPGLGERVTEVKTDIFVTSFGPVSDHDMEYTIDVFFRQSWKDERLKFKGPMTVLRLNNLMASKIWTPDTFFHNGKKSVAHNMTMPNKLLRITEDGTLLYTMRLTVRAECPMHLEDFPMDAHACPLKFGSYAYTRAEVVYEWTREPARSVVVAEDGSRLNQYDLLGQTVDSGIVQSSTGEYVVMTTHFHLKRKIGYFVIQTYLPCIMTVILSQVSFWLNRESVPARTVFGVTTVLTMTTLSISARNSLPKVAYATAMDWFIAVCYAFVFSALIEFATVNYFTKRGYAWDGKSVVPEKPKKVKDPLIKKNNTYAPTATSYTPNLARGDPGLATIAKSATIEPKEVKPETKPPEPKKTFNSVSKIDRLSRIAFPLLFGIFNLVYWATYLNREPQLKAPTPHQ
Summary of the method: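 Compounds were first screened in duplicate at 25 uM, with actives run as singleton concentration series (max 50 uM). Binding of a radioligand to rat whole-brain GABA-A preparation was measured by filtration and scintillation counting after 1 h, DMSO baseline.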

[13] = molecular target: mouse Cholecystokinin, CCK2 Receptor (CCKB), Cckbr (gene 12426) (UniProt P56481); assay: NVS_GPCR_mCKKBCentral: NovaScreen (NVS) G Protein-Coupled Receptor Assay for mouse Cholecystokinin, CCK2 Receptor (CCKB) (AID 2283293)
Summary of the method: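 Mouse forebrain membrane preparation incubated 2 h with chemical and radioligand; bound radioactivity counted after filtration. Single-concentration duplicate screen at 25 uM, then concentration series to 50 uM max for hits, DMSO as baseline.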

[14] = molecular target: rat Neonicotinoid receptor (NNR), Chrna7 (gene 25302) (UniProt Q05941); assay: NVS_LGIC_rNNR_BungSens: NovaScreen (NVS) Ligand-Gated Ion Channel Assay for rat Neonicotinoid receptor (NNR) (AID 2283315)
Chain of rat Neonicotinoid receptor (NNR), Chrna7 (gene 25302) (Q05941 whole entry, looked up): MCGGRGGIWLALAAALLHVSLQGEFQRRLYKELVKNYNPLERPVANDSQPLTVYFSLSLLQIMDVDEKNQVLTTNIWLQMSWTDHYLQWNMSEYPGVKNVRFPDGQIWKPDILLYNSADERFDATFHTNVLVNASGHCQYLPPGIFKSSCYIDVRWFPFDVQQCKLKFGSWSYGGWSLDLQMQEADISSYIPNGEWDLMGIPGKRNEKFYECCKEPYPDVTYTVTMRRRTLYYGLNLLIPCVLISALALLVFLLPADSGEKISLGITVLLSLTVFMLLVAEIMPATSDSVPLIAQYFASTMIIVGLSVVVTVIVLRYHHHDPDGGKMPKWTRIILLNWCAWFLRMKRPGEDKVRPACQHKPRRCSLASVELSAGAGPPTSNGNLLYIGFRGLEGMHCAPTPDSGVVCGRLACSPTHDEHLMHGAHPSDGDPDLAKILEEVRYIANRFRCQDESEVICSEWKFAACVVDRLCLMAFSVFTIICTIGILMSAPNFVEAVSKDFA
Summary of the method: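 Rat cortical membrane preparation incubated 2.5 h with tritiated or iodinated radioligand and test chemical. Bound radioactivity was filtered and counted by scintillation, and displacement was analysed against DMSO.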

[15] = molecular target: Voltage-dependent N-type calcium channel subunit alpha-1B (Rattus norvegicus) (UniProt Q02294); assay: NVS_IC_rCaChN: NovaScreen (NVS) Ion Channel Assay for rat Calcium Channel, Type N (CaChN) (AID 2283317)
[16] = NVS_IC_rCaDHPRCh_L: NovaScreen (NVS) Ion Channel Assay for rat Calcium Channel, Type L, Dihydropyridine Site (CaDHPRCh_L) (AID 2283320)
Summary of the method: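 Rat cortex membrane preparation; dihydropyridine-site radioligand displacement read 1 h post-dose by filtration and scintillation. Primary single-point screen 25 uM in duplicate, then concentration series to 50 uM maximum; DMSO as negative control.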

With `CCCCCCCCCCCCc1cccc(S(=O)(=O)O)c1` as the compound, how does the AC50 [1] read?
Its AC50 is 11.8 µM (active).

What about the outcome [2] of the same compound?
Its outcome is “inactive”.

What about the AC50 [3] of the same compound?
The AC50 was 22.5 µM (active).

And the outcome [4]?
Its outcome is “inactive”.

With `Cc1cc(Cl)ccc1OC(C)C(=O)O` (stereo unspecified) as the compound, how does the outcome [2] read?
Its outcome is “inactive”.

With `N#CCCC(Br)(C#N)CBr` (stereo unspecified) as the compound, how does the AC50 [5] read?
Its AC50 is 4.83 µM (active).

What does the source list for `CN(C)C(=S)S`?
AC50 [5]: 25 µM (active); outcome [6]: inactive; outcome [7]: inactive

With `O=C(N[C@H]1CN2CCC1CC2)c1ccc2c(c1)OCCO2` as the compound, how does the outcome [8] read?
The outcome was “inactive”.

And the AC50 [9]?
The AC50 was 12.1 µM (active).

What about the outcome [10] of the same compound?
Its outcome is “inactive”.

What does the source list for `Oc1cc(Cl)c(Cl)cc1Cl`?
AC50 [11]: 10.2 µM (active); outcome [12]: inactive

With `COC(=O)Nc1cccc(OC(=O)Nc2cccc(C)c2)c1` as the compound, how does the AC50 [11] read?
The AC50 was 25 µM (active).

For `Oc1c(Cl)cc(Cl)cc1Cl`, which outcome [13] is on record?
Its outcome is “inactive”.

Which AC50 [14] does the source give for `C[N+](C)(C)Cc1ccccc1` here?
The AC50 was 25 µM (active).

And the outcome [14]?
Its outcome is “inactive”.

With `O=C1C[C@@H]2OCC=C3CN4CC[C@]56c7ccccc7N1[C@H]5[C@H]2[C@H]3C[C@H]46` as the compound, how does the outcome [14] read?
Its outcome is “inactive”.

With `O=C(O)C1(c2ccc3c(c2)OC[C@H](Cc2ccc(-c4ccccc4)cc2)[C@H]3O)CCCC1` as the compound, how does the outcome [15] read?
The outcome was “inactive”.

With `Clc1cccc(Cl)c1` as the compound, how does the outcome [16] read?
Its outcome is “inactive”.
